The results in this text go back to ChEMBL document CHEMBL4513216, “Probing the Open Global Health Chemical Diversity Library for Multistage-Active Starting Points for Next-Generation Antimalarials” (ACS Infect Dis, 2020).

The campaign covered roughly 69,000 compounds. About 8,600 (12%) showed an effect of 50% or more. The list comes from a sample in which strong results are over-represented; it also holds similar structures and randomly drawn compounds.

This assay concerns Plasmodium berghei. As to the kind of experiment: Screen against P. berghei liver stage (PbLuc), transformed with Luciferase, at 10uM. The format is functional, HepG2. To be noted: tested at 10 uM.
As to `COc1c(CNCc2cccc(Cn3cncn3)c2)c(C)nn1C`, the INHIBITION came to -21.8%.

For `Cc1nc(C(C)NC(=O)c2cn(Cc3ccc(Cl)cc3)nn2)n[nH]1` (centres undefined), the INHIBITION worked out at 39.9%.

As for `CSc1ccc(-c2noc(CN(Cc3ccccc3)C(C)C)n2)cc1`, the INHIBITION turned out to be 46.1%.

With `Cc1cc(C)c(C#N)c(NCCn2cnnc2C(C)C)n1`, the INHIBITION stood at 58.9%.

Take `Cc1nc(CN(C)C2CCN(Cc3c(C)noc3C)C2)no1` (centres undefined): the INHIBITION was found to be 21.5%.

With `O=C(Cn1ccc2ccccc21)NCc1cc(N2CCOCC2)ncn1`, the INHIBITION was 12.8%.

Take `COC(=O)COc1ccc(-c2noc(C3CCCO3)n2)cc1` (centres undefined): the INHIBITION is 8.59%.

`CC(C)(C)CN1CCCC12CCN(S(=O)(=O)c1ccccc1)C2` (centres undefined): the INHIBITION is listed as 78.8%.

Take `CC(=O)N1CCCC(c2nnc3n2CCN(C(=O)C2CCCCC2)C3)C1` (centres undefined): the INHIBITION came out at 33.39%.

For `CCN(CC)CC1CCN(Cc2ncc(C(C)(C)C)o2)CC1`, the INHIBITION is recorded as 47.4%.

Regarding `COCCC(=O)N1CCN(CC2CC2)c2ccccc21`, the INHIBITION was 14.9%.

As for `CO[C@H]1CCN(Cc2cnn(C)c2)[C@@H]2CN(Cc3ccncc3)C[C@H]12`, the INHIBITION is on record as 7.31%.

For `CNC(=O)NCC1CCC2(CCN(c3ncccn3)CC2)CO1` (centres undefined), the INHIBITION stood at 15.8%.

With `CC(=O)c1cccc(NC(=O)CN2CCCC(C3OCCO3)C2)c1` (centres undefined), the INHIBITION was determined as 53.4%.

For `CCN(CCO)C(=O)C1CCC(=O)N(CCc2cccc(F)c2)C1` (centres undefined), the INHIBITION is 43.7%.

With `CO[C@@H]1CCN(Cc2cccc(C)n2)[C@@H]2CN(Cc3ccncc3)C[C@@H]21`, the INHIBITION is reported as -64.5%.

For `O=C(CNCCn1cccn1)NCC1(c2ccccc2)CCC1`, the INHIBITION was found to be 72.8%.

`CCN1CCn2c(C)cnc2C12CCN(C(=O)c1ccco1)CC2`: the INHIBITION worked out at 3.81%.

In the case of `O=C(c1ccc(S(=O)(=O)N2CCSCC2)cc1)N1CCCCCC1`, the INHIBITION was found to be 24.2%.

For the molecule `Cc1cnc(C)c(N2CCC(Cc3ccccc3Cl)(C(=O)O)CC2)n1`, the INHIBITION came out at 13.5%.

For the molecule `CCOC1CCN(C(=O)c2csc(S(N)(=O)=O)c2)CC1`, the INHIBITION worked out at 62.4%.

With `O=C(CN1C(=O)CCC1=O)NCc1nn(C2CCCC2)c2c1CCCC2`, the INHIBITION is reported as 56.3%.

In the case of `CC(C)n1cc(CN2CCCN(C(=O)C3CCCN3C)CC2)cn1` (centres undefined), the INHIBITION is recorded as 26.4%.

Take `CC(c1ccc(Cl)cc1)N1CCN(CCCS(C)(=O)=O)CC1` (centres undefined): the INHIBITION worked out at -5.1%.

Consider `Cc1cc(I)c2c(c1)C(=O)C(CN1CCCC1)(CN1CCCC1)CO2`, for which the INHIBITION is on record as -55.3%.

As for `O=S1(=O)C[C@@H]2[C@H](C1)N(Cc1cc(F)cc(F)c1)CCN2CCO`, the INHIBITION was 33.7%.

Consider `COCc1nn(CC2CC2)c2c1CN(Cc1cccs1)CC2`, for which the INHIBITION is -97.2%.

`Cc1ccc(NC2CCN(C(=O)c3cccc4[nH]ncc34)CC2)nn1`: the INHIBITION stood at 55.4%.

As for `CC(C)c1nsc(N2CCCOCC2)n1`, the INHIBITION was determined as 61.6%.

In the case of `CSc1cc2c(cc1NC(=O)NCC(C)(C)C(N)=O)OCCO2`, the INHIBITION is reported as 48.5%.

As for `Cc1cc(C)n(C2CCN(c3ncnc4c3CCNCC4)C2)n1` (centres undefined), the INHIBITION is reported as 42.1%.

Take `CN(Cc1csc(-c2cccs2)n1)C(=O)CN1CCOC1=O`: the INHIBITION is listed as 55%.

As to `O=C(NCc1ccc(C(=O)O)o1)c1ccc(F)cc1`, the INHIBITION is reported as 51.1%.

Regarding `Clc1ccc2cccnc2c1CN1CCCC(Cn2cncn2)C1` (centres undefined), the INHIBITION turned out to be 22.9%.

With `CC(=O)c1ccn(CC(=O)Nc2nn(CC3CC3)c3ccccc23)n1`, the INHIBITION turned out to be 71.9%.

As to `O=C(c1ccc(Cl)s1)N1CCC2(CNS(=O)(=O)c3cnccc3O2)C1` (centres undefined), the INHIBITION was 21.7%.

Regarding `O=C(Cc1ccccc1F)N1CCN(C(=O)c2cccc(F)c2)CC1`, the INHIBITION is reported as 27.6%.

Take `Cc1nn(CCC(=O)N2CCCC(OCc3cccnc3)C2)c(C)c1C` (centres undefined): the INHIBITION stood at 41.2%.

Regarding `CN(C)c1nccc(N(C)Cc2ncnn2C)n1`, the INHIBITION is listed as 32%.

As for `CS(=O)(=O)CCC(=O)Nc1ccsc1`, the INHIBITION came to -120%.

Take `O=C(C1NCCc2[nH]cnc21)N1CCC2(C=Cc3ccccc32)CC1` (centres undefined): the INHIBITION stood at 53%.

As to `COc1cccc(CNc2cc(N3CCCC3CO)ncn2)n1` (centres undefined), the INHIBITION is -14.6%.

As for `O=C(c1ncccn1)N1C[C@H]2CCC[C@@]2(COc2ccccn2)C1`, the INHIBITION stood at -15.1%.

For the molecule `O=C(CCC1CCCC1)NCc1nnc2ccccn12`, the INHIBITION amounted to 76.4%.

In the case of `CC(C)=CCCC(C)CN1CCC(n2cc(CO)nn2)CC1` (centres undefined), the INHIBITION amounted to -109%.

`Cc1cc(C)nc(N2Cc3cnn(Cc4ccc(F)cc4)c3C2)n1`: the INHIBITION was 22.4%.

Regarding `CCn1cc(CN2CCCN(C(=O)CCSC)CC2)cn1`, the INHIBITION was found to be 5.9%.

For the molecule `COCCC(=O)N1CCCC1c1csc(Nc2ncccn2)n1` (centres undefined), the INHIBITION is 36.7%.

Consider `CS(=O)(=O)Cc1noc(CN2CCN(c3ccccc3Cl)CC2)n1`, for which the INHIBITION was 45.7%.

For the molecule `O=C1O[C@@H]2CN(c3ncccn3)C[C@@H]2N1CCCc1ccc(F)cc1`, the INHIBITION was 83.8%.

As to `Cc1n[nH]c(C2CN(CC(=O)NCc3sccc3C)CCO2)n1` (centres undefined), the INHIBITION is recorded as -7.36%.

In the case of `O=C1N[C@H]2OCCC[C@H]2[C@H](c2ccc(C(=O)O)cc2)N1`, the INHIBITION was -1.25%.

Regarding `CCN1CCCCC1C(=O)Nc1cccc(-c2nnc[nH]2)c1` (centres undefined), the INHIBITION was determined as 19.7%.

For `O=C(NCCc1ccccn1)C1CC(=O)N(CC(F)(F)F)C1` (centres undefined), the INHIBITION was 2.3%.

`CNC(=O)[C@@H]1C[C@H](n2cc(-c3ccc(Cl)cc3)nn2)CN1`: the INHIBITION amounted to 30.3%.

In the case of `O=C(Cc1c(F)cccc1Cl)N1CCC(Nc2cccnn2)CC1`, the INHIBITION is given as -8.225%.

For `CN(C)CCNC(=O)Cn1cnc2cc(NC(=O)C3CC3)ccc21`, the INHIBITION is on record as 4.48%.

As for `Cc1cc(F)ccc1S(=O)(=O)NCC(O)c1cccn1C` (centres undefined), the INHIBITION is recorded as -1.99%.

For `CCOC(=O)N1CCC(Oc2ccc(C(F)(F)F)cn2)CC1`, the INHIBITION was -16.4%.

For the molecule `c1ccc(-n2cc(CN3CCCCC3Cn3cncn3)nn2)cc1` (centres undefined), the INHIBITION is listed as 0.914%.

With `CCS(=O)(=O)N1CCC(OC)c2ccccc2N(CC(=O)NC)C(=O)C1` (centres undefined), the INHIBITION was found to be 43.4%.

Turning to `O=C1NCCN1C1CCCN(Cc2coc(-c3cccs3)n2)C1` (centres undefined), the INHIBITION is 33.3%.

Consider `O=C(NCc1nncn1C1CC1)c1ccccc1Oc1cccnc1`, for which the INHIBITION came to -18.3%.

Consider `Cc1nc(NC2CCN(C(=O)C3CC3)CC2)c2cnn(C)c2n1`, for which the INHIBITION is -25.2%.

For the molecule `CC(C)=CCN1CCN(Cc2cc(C)c(O)c(C)c2)CC1CCO` (centres undefined), the INHIBITION came to 51.3%.

For the molecule `CC(NC(=O)N1CCCC1)c1ccc(S(N)(=O)=O)cc1` (centres undefined), the INHIBITION is reported as 33.7%.

Consider `CN(CC(=O)N1CCCCC1Cn1cccn1)Cc1ccccc1` (centres undefined), for which the INHIBITION was 23.5%.

With `CN(Cc1ccccc1)CC(C)(C)NC(=O)c1cnns1`, the INHIBITION is reported as 25.3%.

As for `CC(=O)NC1CCCN(C(=O)NCCOc2ccc3c(c2)OCO3)C1` (centres undefined), the INHIBITION was 15.6%.
